Calls of active or inactive are those of the source.
Legend:
[1] = E. coli DRC41 culture turbidity changes, primary screen, E. coli filamentation inducer project, strain DRC41, OD650, 48 h (AID 1152);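 also: E. coli MC1000 strain DRC41 lacking acrAB efflux pump and sulA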; conditions: E. coli DRC41 (acrAB sulA), higher = more signal, called active from +8 up or from −8 down
[2] = small-molecule binders of probe aLefty1, primary screen, biochemical, small-molecule microarray, 635/667 nm fluorescence (AID 1153); conditions: higher = more signal;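 also: score merges spot fluorescence with signal-to-noise ratio from the scanned slide images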
[3] = PSAC antagonists in infected red cells, primary screen, cell-based, P. falciparum Indochina, OD700, 1 h (AID 1154); conditions: P. falciparum Indochina infected RBC osmotic lysis, higher = more signal, called active from +8 up or from −8 down
[4] = PSAC antagonists in infected red cells, primary screen, cell-based, P. falciparum Indochina, OD700, 2 h (AID 1155);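 also: lysis reports solute entry through the parasite surface anion channel PSAC; channel blockers reduce lysis of infected cells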; conditions: P. falciparum Indochina infected erythrocytes, osmotic lysis OD700; higher = more signal, called active from +8 up or from −8 down
[5] = osmotic lysis modulators in infected erythrocytes, primary screen, PSAC antagonist project, cell-based, P. falciparum Indochina, OD700, 3 h (AID 1156); conditions: higher = more signal, called active from +8 up or from −8 down
[6] = PSAC antagonists in infected red cells, primary screen, cell-based, P. falciparum Indochina, OD700, 18 h (AID 1157); conditions: P. falciparum Indochina infected erythrocytes, osmotic lysis OD700, 18 h; higher = more signal, called active from +8 up or from −8 down
[7] = modulators of S6 phosphorylation in cells, primary screen, cell-based, A549, cytoblot, luminescence, serum-stimulated (AID 1158); conditions: A549 phospho-S6 cytoblot, 5 h, higher = more signal;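 also: serum-stimulated A549 lung adenocarcinoma cells; signal is phosphorylated S6 detected by cytoblot immunostaining with HRP secondary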
[8] = target: NADPH oxidase 2 (Homo sapiens) (UniProt P04839); test: NOX2-dependent H2O2 signal modulators, primary screen, NOX inhibitor project, cell-based, HEK293-NOX2, PMA-stimulated, Amplex Red fluorescence (AID 1159); conditions: 45 min, higher = more signal, called active from +8 up or from −8 down; also: test concentration not given here
Chain of NADPH oxidase 2 (Homo sapiens) (P04839 whole entry, looked up): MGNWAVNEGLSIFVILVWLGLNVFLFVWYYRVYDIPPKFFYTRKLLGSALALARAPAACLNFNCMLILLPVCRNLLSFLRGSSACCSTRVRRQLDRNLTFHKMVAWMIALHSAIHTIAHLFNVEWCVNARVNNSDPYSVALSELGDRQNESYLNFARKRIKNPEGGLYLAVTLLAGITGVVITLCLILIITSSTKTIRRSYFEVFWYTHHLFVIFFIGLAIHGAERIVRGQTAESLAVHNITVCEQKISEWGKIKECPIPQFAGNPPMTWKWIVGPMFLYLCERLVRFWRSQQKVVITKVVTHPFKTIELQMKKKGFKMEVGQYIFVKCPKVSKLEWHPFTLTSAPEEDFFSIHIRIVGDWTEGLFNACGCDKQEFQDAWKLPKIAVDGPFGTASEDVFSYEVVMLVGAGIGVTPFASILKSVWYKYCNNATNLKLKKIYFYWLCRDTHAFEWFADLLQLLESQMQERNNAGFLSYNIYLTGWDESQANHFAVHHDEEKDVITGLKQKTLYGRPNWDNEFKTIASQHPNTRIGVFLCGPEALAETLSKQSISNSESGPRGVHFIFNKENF

[9] = target: NADPH oxidase 4 (Homo sapiens) (UniProt Q9NPH5); test: NOX4-dependent H2O2 signal modulators, primary screen, NOX inhibitor project, cell-based, HEK293-NOX4, tetracycline-induced, Amplex Red fluorescence (AID 1160); conditions: 45 min, higher = more signal, called active from +8 up or from −8 down
Chain of NADPH oxidase 4 (Homo sapiens) (Q9NPH5 whole entry, looked up): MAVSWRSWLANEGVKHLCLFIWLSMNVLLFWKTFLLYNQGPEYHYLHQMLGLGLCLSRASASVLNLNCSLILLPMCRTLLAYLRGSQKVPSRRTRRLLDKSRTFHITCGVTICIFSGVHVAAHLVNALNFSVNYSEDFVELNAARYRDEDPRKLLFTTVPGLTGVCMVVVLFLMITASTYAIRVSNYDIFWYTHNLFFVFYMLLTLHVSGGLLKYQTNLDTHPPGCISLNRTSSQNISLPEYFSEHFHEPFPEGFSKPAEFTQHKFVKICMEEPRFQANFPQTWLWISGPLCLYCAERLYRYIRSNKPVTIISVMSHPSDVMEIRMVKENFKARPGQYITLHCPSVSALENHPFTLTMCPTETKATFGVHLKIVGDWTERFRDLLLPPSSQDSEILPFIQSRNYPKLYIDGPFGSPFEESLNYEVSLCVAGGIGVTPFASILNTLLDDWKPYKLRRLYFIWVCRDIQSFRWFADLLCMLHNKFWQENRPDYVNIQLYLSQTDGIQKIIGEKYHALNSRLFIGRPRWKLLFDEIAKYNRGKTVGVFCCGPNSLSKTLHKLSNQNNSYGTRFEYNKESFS

[10] = target: NADPH oxidase 5 (Homo sapiens) (UniProt Q96PH1); test: NOX5-dependent H2O2 signal modulators, primary screen, NOX inhibitor project, cell-based, HEK293-NOX5, Amplex Red fluorescence (AID 1161); conditions: HEK293-NOX5, ionomycin, 45 min, higher = more signal
Chain of NADPH oxidase 5 (Homo sapiens) (Q96PH1 whole entry, looked up): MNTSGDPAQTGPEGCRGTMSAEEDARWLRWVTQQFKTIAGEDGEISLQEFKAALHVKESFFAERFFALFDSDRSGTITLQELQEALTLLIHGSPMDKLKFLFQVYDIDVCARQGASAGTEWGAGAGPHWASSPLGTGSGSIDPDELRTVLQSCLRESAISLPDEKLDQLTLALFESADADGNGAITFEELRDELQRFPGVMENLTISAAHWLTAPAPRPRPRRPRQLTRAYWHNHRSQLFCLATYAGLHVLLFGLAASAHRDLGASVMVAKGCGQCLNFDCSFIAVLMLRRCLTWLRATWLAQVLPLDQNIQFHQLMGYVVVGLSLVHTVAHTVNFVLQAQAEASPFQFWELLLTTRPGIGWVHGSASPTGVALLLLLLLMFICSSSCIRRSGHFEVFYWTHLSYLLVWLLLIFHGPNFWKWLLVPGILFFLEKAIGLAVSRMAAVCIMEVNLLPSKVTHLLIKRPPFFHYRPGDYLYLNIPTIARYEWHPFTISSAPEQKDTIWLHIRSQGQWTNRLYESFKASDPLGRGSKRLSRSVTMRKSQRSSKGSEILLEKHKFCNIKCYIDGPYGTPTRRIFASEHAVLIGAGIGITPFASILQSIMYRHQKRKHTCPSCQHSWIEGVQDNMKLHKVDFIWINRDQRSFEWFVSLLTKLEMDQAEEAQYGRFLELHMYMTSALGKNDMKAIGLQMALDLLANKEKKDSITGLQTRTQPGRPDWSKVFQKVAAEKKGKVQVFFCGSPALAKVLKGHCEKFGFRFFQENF

SMILES | z-score [1] | composite z-score [2] | z-score [3] | z-score [4] | z-score [5] | z-score [6] | z-score [7] | z-score [8] | z-score [9] | z-score [10]
Cc1cc(C)c(C(O)C2C=CC3C(=O)NC(=O)C3N2Nc2ccc(Cl)cc2Cl)c(C)c1 (stereo not given) | -2.38 (inactive) | 0.479 | 3.38 (inactive) | 1.18 (inactive) | -1.55 (inactive) | 0.876 (inactive) | -0.919 | 0.614 (inactive) | -4.94 (inactive) | -1.3
C=C(COC)/C(=C/C[C@H](OC(=O)c1ccncc1)c1ccccc1OCCO)c1cnc2ccccc2c1 | 0.657 (inactive) | 0.401 | 13 (active) | 1.86 (inactive) | 1.31 (inactive) | 0.553 (inactive) | 0.513 | -1.85 (inactive) | -0.502 (inactive) | -0.71
CCCC[C@@H](O)C1=C(COc2ccccc2)C[C@H]2C(=O)N(C)C(=O)[C@H]2[C@H]1CO | 2.41 (inactive) | -0.274 | 4.68 (inactive) | -0.35 (inactive) | 0.241 (inactive) | -1.53 (inactive) | 1.56 | -0.69 (inactive) | 0.449 (inactive) | 0.187
[N-]=[N+]=Nc1ccccc1[C@H]1OC(c2ccc(OCCCO)cc2)=N[C@@]1(CCS(=O)(=O)c1ccccc1)C(=O)NCCN1CCOCC1 | -0.0631 (inactive) | 0.458 | 28.9 (active) | 25.6 (active) | 0.931 (inactive) | 1.8 (inactive) | 0.468 | -2.18 (inactive) | -0.233 (inactive) | -1.47
CN(C)C(=O)C1N=C(c2ccc(OCCCO)cc2)N(c2ccccc2)O1 (stereo not given) | 0.975 (inactive) | 0.0509 | 18.3 (active) | 2.14 (inactive) | 0.0521 (inactive) | 0.325 (inactive) | 0.296 | -4.12 (inactive) | -0.509 (inactive) | -1.12
C=CCN1C(=O)[C@@]2(O[C@@H](CCn3cc([C@H](O)c4ccccc4)nn3)[C@H]([Si](C)(C)c3ccc(OC)cc3)[C@H]2C)c2cc(N3CCC3=O)ccc21 | 0.359 (inactive) | -0.189 | 14.4 (active) | 1.98 (inactive) | 0.292 (inactive) | 1.01 (inactive) | -0.266 | 0.631 (inactive) | -0.498 (inactive) | 0.0158
CCC(CC)C(O)C1C=CC2C(=O)N(c3ccccc3)C(=O)C2N1Nc1ccc(C(C)C)cc1 (stereo not given) | -0.636 (inactive) | 0.501 | 1.46 (inactive) | 1.19 (inactive) | 0.741 (inactive) | 0.801 (inactive) | -0.463 | -0.743 (inactive) | -4.43 (inactive) | -3.75
CCOC(=O)C[C@H]1[C@H](OC(=O)Cc2ccc3c(c2)OCO3)[C@@H](NC(=O)CC(C)C)c2cc(OCCCO)ccc2N1C(=O)Cc1ccc(OC)cc1 | 2.26 (inactive) | -0.145 | 6.25 (inactive) | -0.537 (inactive) | -1.07 (inactive) | -1.3 (inactive) | 1.72 | 0.163 (inactive) | 0.781 (inactive) | 1.15
CN(C)CCCCNC(=O)[C@@H]1C[C@@H]2C(=O)N[C@@H](Cc3ccccc3)C(=O)N2[C@@H]1c1cccc(OCCO)c1 | 2.93 (inactive) | 0.243 | 7.44 (inactive) | -0.16 (inactive) | -1.84 (inactive) | -1.29 (inactive) | 0.602 | 0.767 (inactive) | 0.74 (inactive) | 1.55
COCCOC(=O)N1C(=O)[C@@]2(c3cc(C#CC4=CCCCC4)ccc31)[C@H](c1ccc(OCCO)cc1)N1[C@H](c3ccccc3)[C@H](c3ccccc3)OC(=O)[C@H]1[C@@H]2C(=O)N1CCN(c2ncccn2)CC1 | 0.887 (inactive) | 0.121 | 3.35 (inactive) | 1.73 (inactive) | -0.146 (inactive) | 0.799 (inactive) | 0.829 | 0.825 (inactive) | -0.623 (inactive) | 1.03
COCCOC(=O)N1C(=O)[C@@]2(c3cc(C#CC4=CCCCC4)ccc31)[C@H](c1ccccc1OCCO)N1[C@H](c3ccccc3)[C@H](c3ccccc3)OC(=O)[C@H]1[C@@H]2C(=O)N1CCCCCCC1 | -1.05 (inactive) | -0.999 | -0.606 (inactive) | 1.1 (inactive) | -0.56 (inactive) | 0.442 (inactive) | -0.56 | 0.962 (inactive) | -1.22 (inactive) | 0.545
C=CC[C@@]1(C(=O)N2CCOCC2)N=C(c2ccc(OCCCO)cc2)O[C@@H]1c1ccccc1CN=[N+]=[N-] | -0.124 (inactive) | 0.789 | 21.5 (active) | 4.83 (inactive) | 1.61 (inactive) | 0.986 (inactive) | 0.36 | -0.305 (inactive) | 0.645 (inactive) | -1.07
C=C(/C(=C/C[C@H](OC(C)=O)c1ccccc1OCCO)c1cc(C(=O)OC)ccc1OC)C(C)C | 0.483 (inactive) | -0.157 | 5.75 (inactive) | 0.195 (inactive) | 1.85 (inactive) | -1.19 (inactive) | 1.09 | 0.137 (inactive) | 0.264 (inactive) | -2.12
